Where a name gives a salt, the structure may show the parent alone.
test system: thyroid hormone receptor (endogenous TRα and TRβ); design: species or system GH3-TRE-Luc (rat pituitary); GH3-TRE-Luc luciferase reporter, antagonist mode against 1 nM T3, loss of signal, qHTS; conditions: antagonist mode, 1 nM T3, no GH3 cytotoxicity hit, read-out: Average AC50 (uM) GH3-TRE-Antag

**Q.** How did the AC50 turn out when `COc1ccc2[nH]cc(CCN(C(C)C)C(C)C)c2c1` [5-Methoxy-N,N-diisopropyltryptamine hydrochloride] was run?
**A.** 70.7 µM

**Q.** `COC1=CC=C2[C@H]3Cc4ccc(OC)c5c4[C@@]2(CCN3C)[C@H]1O5` [Thebaine] was tested. Which AC50 did it give?
**A.** > 20 µM

**Q.** `OC(c1ccccc1)(c1ccccc1)C1CCNCC1` [Azacyclonol] was tested. Which AC50 did it give?
**A.** 10.4 µM

**Q.** For `C[C@]12CCC(=O)C=C1CC[C@@H]1[C@@H]2CC[C@]2(C)C(=O)CC[C@@H]12` [4-Androstene-3,17-dione], which AC50 is on record?
**A.** > 50 µM

**Q.** How did the AC50 turn out when `CCOP(=S)(OCC)Oc1cnc2ccccc2n1` [Quinalphos] was run?
**A.** 55.1 µM

**Q.** `CCc1cc2c(s1)-n1c(C)nnc1CN=C2c1ccccc1Cl` [Etizolam] was tested. Which AC50 did it give?
**A.** > 50 µM

**Q.** `CCN(CC)c1nc(C)cc(OP(=S)(OC)OC)n1` [Pirimiphos-methyl] was tested. Which AC50 did it give?
**A.** 57.1 µM

**Q.** Which AC50 does the source give for `Nc1ccccc1C(=O)Oc1ccc2ccccc2c1` [Naphthalen-2-yl 2-aminobenzoate] here?
**A.** 82.4 µM

**Q.** With `CON(C)C(=O)Nc1ccc(Br)c(Cl)c1` [Chlorbromuron] as the compound, how does the AC50 read?
**A.** 60.7 µM

**Q.** `CC(C)(N)Cc1ccc(Cl)cc1` [Chlorphentermine hydrochloride] was tested. Which AC50 did it give?
**A.** 39.2 µM

**Q.** With `Clc1cc(Cl)c(-c2cc(Cl)c(Cl)cc2Cl)cc1Cl` [2,2',4,4',5,5'-Hexachlorobiphenyl] as the compound, how does the AC50 read?
**A.** 35.4 µM

**Q.** `C[C@]12CC[C@H](O)C[C@H]1CC[C@@H]1[C@@H]2CC[C@]2(C)[C@@H](c3ccc(=O)oc3)C[C@H]3O[C@]132` [Bufogenin] was tested. Which AC50 did it give?
**A.** 39.2 µM

**Q.** `COP(=S)(OC)Oc1cc(Cl)c(Br)cc1Cl` [Bromofos] was tested. Which AC50 did it give?
**A.** 65.8 µM

**Q.** `CCOP(=S)(OCC)Oc1ccc2c(C)c(Cl)c(=O)oc2c1` [Coumaphos] was tested. Which AC50 did it give?
**A.** > 50 µM

**Q.** `CCOc1ccc2c3c1O[C@H]1[C@@H](O)C=C[C@H]4[C@@H](C2)N(C)CC[C@@]341` [Ethylmorphine] was tested. Which AC50 did it give?
**A.** 44.9 µM

**Q.** For `C[C@]12CC[C@H]3[C@@H](CCC4=CC(=O)CC[C@@]43C)[C@@H]1CC[C@H]2O` [Epitestosterone], which AC50 is on record?
**A.** 38.7 µM

**Q.** For `CCOP(=O)(OCC)O/C(=C\Cl)c1ccc(Cl)cc1Cl` [Chlorfenvinphos], which AC50 is on record?
**A.** > 50 µM

**Q.** For `Clc1ccccc1-c1ccccc1Cl` [2,2'-Dichlorobiphenyl], which AC50 is on record?
**A.** > 100 µM

**Q.** How did the AC50 turn out when `COP(=S)(OC)Oc1nc(Cl)c(Cl)cc1Cl` [Chlorpyrifos-methyl] was run?
**A.** 78.8 µM

**Q.** `CNC(=O)O/N=C(\SC)C(=O)N(C)C` [Oxamyl] was tested. Which AC50 did it give?
**A.** > 90 µM

**Q.** How did the AC50 turn out when `COP(=S)(OC)Oc1ccc([N+](=O)[O-])cc1Cl` [Dicapthon] was run?
**A.** 79 µM

**Q.** For `CC(=O)O[C@H]1CC[C@@]2(C)C(=CC[C@@H]3[C@@H]2CC[C@]2(C)C(=O)CC[C@@H]32)C1` [Dehydroepiandrosterone acetate], which AC50 is on record?
**A.** 17.4 µM

**Q.** How did the AC50 turn out when `Clc1cccc(N2CCNCC2)c1` [1-(3-Chlorophenyl)piperazine] was run?
**A.** 20 µM

**Q.** How did the AC50 turn out when `CCCSP(=S)(OCC)Oc1ccc(Cl)cc1Cl` (centres unmarked) [Prothiofos] was run?
**A.** 86.7 µM

**Q.** `COP(=S)(OC)Oc1ccc(Sc2ccc(OP(=S)(OC)OC)cc2)cc1` [Temephos] was tested. Which AC50 did it give?
**A.** > 50 µM

**Q.** For `COc1ccc2c(c1)[C@]13CCCC[C@@H]1[C@H](C2)N(C)CC3` [Dextromethorphan hydrobromide monohydrate], which AC50 is on record?
**A.** 21.1 µM

**Q.** For `CCOP(=S)(OCC)SCn1nnc2ccccc2c1=O` [Azinphos-ethyl], which AC50 is on record?
**A.** > 90 µM

**Q.** How did the AC50 turn out when `Oc1ccc(Cl)c(Cl)c1Cl` [2,3,4-Trichlorophenol] was run?
**A.** 87.3 µM

**Q.** For `CCOP(=S)(OCC)Oc1ccc(Cl)cc1Cl` [Dichlofenthion], which AC50 is on record?
**A.** 71.5 µM

**Q.** How did the AC50 turn out when `Nc1ccc(-c2ccccc2)cc1` [4-Biphenylamine hydrochloride] was run?
**A.** 76.8 µM

same assay, conditions: read-out: Average AC50 (uM) GH3-TRE-Antag; 24 h; antagonist

**Q.** `COc1cc(C[C@H](C)N)c(OC)cc1C` [(S)-(+)-2,5-Dimethoxy-4-methylamphetamine hydrochloride] was tested. Which AC50 did it give?
**A.** 49.7 µM

**Q.** How did the AC50 turn out when `CC[C@H]1C[C@H]2[C@@H]3CCC4=CC(=O)CC[C@@H]4[C@H]3CC[C@]2(C)[C@H]1O` [Oxendolone] was run?
**A.** 21.2 µM

**Q.** How did the AC50 turn out when `Cl[Si](Cl)(c1ccccc1)c1ccccc1` [Dichlorodiphenylsilane] was run?
**A.** 76.3 µM

**Q.** With `CC[C@]1(O)CC[C@H]2[C@@H]3CCC4=CCCC[C@@H]4[C@H]3CC[C@@]21C` [Ethylestrenol] as the compound, how does the AC50 read?
**A.** 7.8 µM

**Q.** How did the AC50 turn out when `O=c1oc2ccccc2c(O)c1C(CC(O)c1ccc(-c2ccc(Br)cc2)cc1)c1ccccc1` (centres unmarked) [Bromadiolone] was run?
**A.** 44.3 µM

**Q.** `O=C1CN=C(c2ccccc2)c2cc(Cl)ccc2N1CC1CC1` [Prazepam] was tested. Which AC50 did it give?
**A.** > 50 µM

**Q.** With `CN1C(=O)C(O)N=C(c2ccccc2)c2cc(Cl)ccc21` (centres unmarked) [Temazepam] as the compound, how does the AC50 read?
**A.** > 50 µM

**Q.** For `CN1C(=S)CN=C(c2ccccc2)c2cc(Cl)ccc21` [Sulazepam], which AC50 is on record?
**A.** 43.6 µM

Source: article PMC6792352, “Limited Chemical Structural Diversity Found to Modulate Thyroid Hormone Receptor in the Tox21 Chemical Library” (Environmental Health Perspectives, 2019)
